In all, about 5,500 compounds went through this assay and about 2,000 (36%) were called active. Roughly 18% stayed inconclusive and do not appear here. No stated cut-off is given here; in the data, active means normalized growth mostly below about 0.91 (no sharp cut-off); inconclusive means no clear call, values can overlap the other calls; inactive means mostly above about 0.92. Some of the results follow.
Assay: chemical genetic growth profiling, strain panel (AID 1159580);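 further: tested at 20 µM; growth read once vehicle control cultures reached saturation at 30 °C; 1 = growth at the plate median or of vehicle wells; lower values mean less growth of the strain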
Conditions: growth OD

Measured: normalized growth

O=C(O)[C@H](O)[C@@](O)(Cc1ccc(O)cc1)C(=O)O
inactive: S. cerevisiae deletion strains, locus YJR066W, strain TOR1, hits give low values 0.995 | S. cerevisiae deletion strains, locus YJR075W, strain HOC1, hits give low values 1.03 | S. cerevisiae deletion strains, locus YKL009W, strain mrt4, hits give low values 1.07 | S. cerevisiae deletion strains, locus YKL068W, hits give low values 1 | S. cerevisiae deletion strains, locus YKL085W, strain MDH1 (second series), hits give low values 1.02 | S. cerevisiae deletion strains, locus YKL085W, strain MDH1, hits give low values 1.02 | S. cerevisiae deletion strains, locus YKL160W, strain elf1, hits give low values 1.01 | S. cerevisiae deletion strains, locus YKL190W, strain CNB1, hits give low values 1.02 | S. cerevisiae deletion strains, locus YKR001C, strain vps1, hits give low values 1.02 | S. cerevisiae deletion strains, locus YKR026C, strain gcn3, hits give low values 1 | S. cerevisiae deletion strains, locus YKR091W, strain srl3, hits give low values 1 | S. cerevisiae deletion strains, locus YLL001W, strain dnm1, hits give low values 1.03 | S. cerevisiae deletion strains, locus YLL026W, hits give low values 1 | S. cerevisiae deletion strains, locus YLL041C, strain sdh2, hits give low values 1 | S. cerevisiae deletion strains, locus YLR027C, strain aat2, hits give low values 1.01 | S. cerevisiae deletion strains, locus YLR039C, strain RIC1, hits give low values 1.13 | S. cerevisiae deletion strains, locus YLR058C, strain SHM2, hits give low values 1.04 | S. cerevisiae deletion strains, locus YLR102C, strain apc9, hits give low values 0.994 | S. cerevisiae deletion strains, locus YLR113W, strain HOG1, hits give low values 1 | S. cerevisiae deletion strains, locus YLR221C, strain rsa3, hits give low values 1.03 | S. cerevisiae deletion strains, locus YLR258W, strain gsy2, hits give low values 1.01 | S. cerevisiae deletion strains, locus YLR262C, strain YPT6 (second series), hits give low values 1.03 | S. cerevisiae deletion strains, locus YLR268W, strain sec22, hits give low values 1.04 | S. cerevisiae deletion strains, locus YLR320W, strain mms22, hits give low values 1.03 | S. cerevisiae deletion strains, locus YLR330W, strain CHS5, hits give low values 1.02 | S. cerevisiae deletion strains, locus YLR342W, strain FKS1 (second series), hits give low values 1.09 | S. cerevisiae deletion strains, locus YLR342W, strain FKS1, hits give low values 1.01 | S. cerevisiae deletion strains, locus YLR357W, strain rsc2, hits give low values 1.01 | S. cerevisiae deletion strains, locus YLR370C, strain arc18, hits give low values 1.01 | S. cerevisiae deletion strains, locus YLR371W, strain rom2, hits give low values 1 | S. cerevisiae deletion strains, locus YLR384C, strain iki3, hits give low values 1.01 | S. cerevisiae deletion strains, locus YLR418C, strain cdc73, hits give low values 1.01 | S. cerevisiae deletion strains, locus YML016C, strain PPZ1, hits give low values 1.01 | S. cerevisiae deletion strains, locus YML032C, strain rad52, hits give low values 1.01 | S. cerevisiae deletion strains, locus YML120C, strain ndi1, hits give low values 1 | S. cerevisiae deletion strains, locus YML124C, strain tub3, hits give low values 1.01 | S. cerevisiae deletion strains, locus YMR058W, strain fet3, hits give low values 1.02 | S. cerevisiae deletion strains, locus YMR078C, strain ctf18, hits give low values 0.982 | S. cerevisiae deletion strains, locus YMR125W, strain sto1, hits give low values 1.01 | S. cerevisiae deletion strains, locus YMR129W, hits give low values 1.01 | S. cerevisiae deletion strains, locus YMR205C, strain PFK2, hits give low values 1.02 | S. cerevisiae deletion strains, locus YMR223W, strain ubp8, hits give low values 1.01 | S. cerevisiae deletion strains, locus YMR231W, strain pep5, hits give low values 0.998 | S. cerevisiae deletion strains, locus YMR263W, strain SAP30, hits give low values 1.02 | S. cerevisiae deletion strains, locus YMR307W, strain GAS1, hits give low values 1.04 | S. cerevisiae deletion strains, locus YNL067W, strain RPL9B, hits give low values 1.02 | S. cerevisiae deletion strains, locus YNL071W, strain lat1, hits give low values 1.01 | S. cerevisiae deletion strains, locus YNL153C, strain GIM3, hits give low values 1.02 | S. cerevisiae deletion strains, locus YNL183C, strain NPR1, hits give low values 1.01 | S. cerevisiae deletion strains, locus YNL209W, strain ssb2, hits give low values 1 | S. cerevisiae deletion strains, locus YNL233W, strain BNI4, hits give low values 1.04 | S. cerevisiae deletion strains, locus YNL248C, strain rpa49, hits give low values 1 | S. cerevisiae deletion strains, locus YNL250W, strain rad50, hits give low values 1.01 | S. cerevisiae deletion strains, locus YNL271C, strain bni1, hits give low values 1.01 | S. cerevisiae deletion strains, locus YNL298W, strain CLA4, hits give low values 0.987 | S. cerevisiae deletion strains, locus YNL307C, strain MCK1, hits give low values 0.987 | S. cerevisiae deletion strains, locus YNL322C, strain KRE1 (second series), hits give low values 1.01 | S. cerevisiae deletion strains, locus YNR049C, strain mso1, hits give low values 1 | S. cerevisiae deletion strains, locus YNR052C, strain pop2, hits give low values 0.995 | S. cerevisiae deletion strains, locus YOL006C, strain TOP1, hits give low values 1.25 | S. cerevisiae deletion strains, locus YOL012C, strain htz1 0.973 | S. cerevisiae deletion strains, locus YOL147C, strain pex11, hits give low values 1 | S. cerevisiae deletion strains, locus YOR001W, strain rrp6, hits give low values 0.986 | S. cerevisiae deletion strains, locus YOR061W, strain CKA2, hits give low values 1.04 | S. cerevisiae deletion strains, locus YOR069W, strain VPS5, hits give low values 1.01 | S. cerevisiae deletion strains, locus YOR070C, strain gyp1, hits give low values 1.02 | S. cerevisiae deletion strains, locus YOR080W, strain dia2, hits give low values 1.01 | S. cerevisiae deletion strains, locus YOR083W, strain WHI5, hits give low values 1.03 | S. cerevisiae deletion strains, locus YOR106W, strain vam3, hits give low values 1.01 | S. cerevisiae deletion strains, locus YOR136W, strain idh2, hits give low values 1.01 | S. cerevisiae deletion strains, locus YOR144C, strain elg1, hits give low values 1 | S. cerevisiae deletion strains, locus YOR184W, strain ser1, hits give low values 1.04 | S. cerevisiae deletion strains, locus YOR231W, strain MKK1, hits give low values 1.02 | S. cerevisiae deletion strains, locus YOR265W, strain rbl2, hits give low values 1 | S. cerevisiae deletion strains, locus YOR270C, strain vph1, hits give low values 1.05 | S. cerevisiae deletion strains, locus YOR290C, strain snf2, hits give low values 1.01 | S. cerevisiae deletion strains, locus YOR316C, strain cot1, hits give low values 1 | S. cerevisiae deletion strains, locus YPL051W, strain arl3, hits give low values 1.05 | S. cerevisiae deletion strains, locus YPL078C, strain atp4, hits give low values 1.01 | S. cerevisiae deletion strains, locus YPL106C, strain sse1, hits give low values 1.01 | S. cerevisiae deletion strains, locus YPL240C, strain hsp82, hits give low values 1.01 | S. cerevisiae deletion strains, locus YPL241C, strain CIN2, hits give low values 1.01 | S. cerevisiae deletion strains, locus YPL256C, strain CLN2, hits give low values 0.993 | S. cerevisiae deletion strains, locus YPR119W, strain clb2, hits give low values 1 | S. cerevisiae deletion strains, locus YPR141C, strain kar3, hits give low values 1 | S. cerevisiae deletion strains, locus YPR163C, strain tif3, hits give low values 0.992 | S. cerevisiae deletion strains, locus YPR167C, strain met16, hits give low values 1.01 | S. cerevisiae deletion strains, strain wtn01, hits give low values 1.02 | S. cerevisiae strains, strain wild type, hits give low values 1.03
